Experimental data as given in ChEMBL document CHEMBL1961873, “Compounds: GSK PKIS; Assays: Nanosyn kinase panel” (2012).

Key:
[1] = target: Ribosomal protein S6 kinase alpha-6 (Homo sapiens) (UniProt Q9UK32); details: at 1 µM;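 note: each value is a mean inhibition of RSK4 from a GSK PKIS panel screen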
[2] = target: T1, Serine/threonine-protein kinase Sgk1 (Homo sapiens) (UniProt O00141); details: at 0.1 µM
T1 sequence (whole entry): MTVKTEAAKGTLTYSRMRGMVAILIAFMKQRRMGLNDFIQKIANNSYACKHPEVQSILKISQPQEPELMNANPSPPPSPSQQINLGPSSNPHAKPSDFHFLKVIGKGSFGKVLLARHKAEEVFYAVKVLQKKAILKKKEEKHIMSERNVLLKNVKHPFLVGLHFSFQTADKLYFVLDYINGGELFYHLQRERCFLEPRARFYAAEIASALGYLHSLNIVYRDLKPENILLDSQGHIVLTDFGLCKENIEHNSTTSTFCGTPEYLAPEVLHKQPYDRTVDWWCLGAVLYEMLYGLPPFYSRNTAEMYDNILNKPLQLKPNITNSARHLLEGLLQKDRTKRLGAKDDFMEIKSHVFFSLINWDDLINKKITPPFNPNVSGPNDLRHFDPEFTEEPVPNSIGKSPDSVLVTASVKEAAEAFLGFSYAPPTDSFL

[3] = target: T1, Serine/threonine-protein kinase Sgk1 (Homo sapiens); details: at 1 µM
[4] = target: T2, Serine/threonine-protein kinase Sgk2 (Homo sapiens) (UniProt Q9HBY8); details: at 0.1 µM
T2 sequence (whole entry): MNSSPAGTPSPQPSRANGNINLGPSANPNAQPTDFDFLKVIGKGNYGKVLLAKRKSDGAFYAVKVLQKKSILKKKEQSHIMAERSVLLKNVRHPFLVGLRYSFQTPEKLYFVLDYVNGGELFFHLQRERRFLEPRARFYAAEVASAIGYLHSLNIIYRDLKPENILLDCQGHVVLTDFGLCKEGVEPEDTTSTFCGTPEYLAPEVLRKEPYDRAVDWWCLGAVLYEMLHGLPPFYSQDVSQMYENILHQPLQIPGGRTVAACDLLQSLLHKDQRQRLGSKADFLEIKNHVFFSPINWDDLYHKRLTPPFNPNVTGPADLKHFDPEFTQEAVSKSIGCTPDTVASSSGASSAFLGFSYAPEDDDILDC

[5] = target: T2, Serine/threonine-protein kinase Sgk2 (Homo sapiens); details: at 1 µM
[6] = target: T3, Serine/threonine-protein kinase Sgk3 (Homo sapiens) (UniProt Q96BR1); details: at 0.1 µM
T3 sequence (whole entry): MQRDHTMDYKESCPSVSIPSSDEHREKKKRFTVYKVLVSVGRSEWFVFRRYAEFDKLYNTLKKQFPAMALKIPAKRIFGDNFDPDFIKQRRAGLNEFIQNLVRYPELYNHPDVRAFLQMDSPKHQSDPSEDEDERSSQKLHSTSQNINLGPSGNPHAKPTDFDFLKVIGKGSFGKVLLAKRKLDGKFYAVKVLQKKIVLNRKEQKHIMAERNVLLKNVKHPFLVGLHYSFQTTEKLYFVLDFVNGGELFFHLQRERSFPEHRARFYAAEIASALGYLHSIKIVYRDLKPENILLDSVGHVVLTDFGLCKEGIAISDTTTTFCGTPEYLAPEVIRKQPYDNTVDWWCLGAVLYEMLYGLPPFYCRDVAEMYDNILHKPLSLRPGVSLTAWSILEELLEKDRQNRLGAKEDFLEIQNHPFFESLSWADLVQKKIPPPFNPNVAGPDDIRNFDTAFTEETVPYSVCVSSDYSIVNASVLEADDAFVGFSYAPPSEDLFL

[7] = target: T3, Serine/threonine-protein kinase Sgk3 (Homo sapiens); details: at 1 µM
[8] = target: 5'-AMP-activated protein kinase catalytic subunit alpha-1 (Homo sapiens) (UniProt Q13131); details: at 0.1 µM
[9] = target: 5'-AMP-activated protein kinase catalytic subunit alpha-1 (Homo sapiens) (UniProt Q13131); details: at 1 µM
[10] = target: 5'-AMP-activated protein kinase catalytic subunit alpha-2 (Homo sapiens) (UniProt P54646); details: at 0.1 µM
[11] = target: 5'-AMP-activated protein kinase catalytic subunit alpha-2 (Homo sapiens) (UniProt P54646); details: at 1 µM
[12] = target: T4, NUAK family SNF1-like kinase 1 (Homo sapiens) (UniProt O60285); details: at 0.1 µM
T4 sequence (whole entry): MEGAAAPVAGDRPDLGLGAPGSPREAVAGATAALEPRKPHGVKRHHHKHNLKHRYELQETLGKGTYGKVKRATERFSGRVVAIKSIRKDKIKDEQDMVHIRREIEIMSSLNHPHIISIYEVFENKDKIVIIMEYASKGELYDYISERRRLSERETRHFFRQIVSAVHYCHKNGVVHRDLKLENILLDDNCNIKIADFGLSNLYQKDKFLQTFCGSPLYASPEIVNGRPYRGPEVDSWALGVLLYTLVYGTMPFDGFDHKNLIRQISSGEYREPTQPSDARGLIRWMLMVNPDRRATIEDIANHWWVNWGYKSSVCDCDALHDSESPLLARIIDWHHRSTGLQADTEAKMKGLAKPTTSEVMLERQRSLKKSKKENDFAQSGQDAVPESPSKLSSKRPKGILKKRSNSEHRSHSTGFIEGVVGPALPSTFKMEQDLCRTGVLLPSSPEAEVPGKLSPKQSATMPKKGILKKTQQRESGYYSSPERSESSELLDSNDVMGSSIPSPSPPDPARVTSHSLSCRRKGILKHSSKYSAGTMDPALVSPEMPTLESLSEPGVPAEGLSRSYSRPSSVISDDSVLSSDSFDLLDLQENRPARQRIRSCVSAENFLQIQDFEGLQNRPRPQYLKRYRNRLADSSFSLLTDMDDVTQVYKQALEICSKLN

[13] = target: T4, NUAK family SNF1-like kinase 1 (Homo sapiens); details: at 1 µM
[14] = target: T5, Serine/threonine-protein kinase BRSK1 (Homo sapiens) (UniProt Q8TDC3); details: at 0.1 µM
T5 sequence (whole entry): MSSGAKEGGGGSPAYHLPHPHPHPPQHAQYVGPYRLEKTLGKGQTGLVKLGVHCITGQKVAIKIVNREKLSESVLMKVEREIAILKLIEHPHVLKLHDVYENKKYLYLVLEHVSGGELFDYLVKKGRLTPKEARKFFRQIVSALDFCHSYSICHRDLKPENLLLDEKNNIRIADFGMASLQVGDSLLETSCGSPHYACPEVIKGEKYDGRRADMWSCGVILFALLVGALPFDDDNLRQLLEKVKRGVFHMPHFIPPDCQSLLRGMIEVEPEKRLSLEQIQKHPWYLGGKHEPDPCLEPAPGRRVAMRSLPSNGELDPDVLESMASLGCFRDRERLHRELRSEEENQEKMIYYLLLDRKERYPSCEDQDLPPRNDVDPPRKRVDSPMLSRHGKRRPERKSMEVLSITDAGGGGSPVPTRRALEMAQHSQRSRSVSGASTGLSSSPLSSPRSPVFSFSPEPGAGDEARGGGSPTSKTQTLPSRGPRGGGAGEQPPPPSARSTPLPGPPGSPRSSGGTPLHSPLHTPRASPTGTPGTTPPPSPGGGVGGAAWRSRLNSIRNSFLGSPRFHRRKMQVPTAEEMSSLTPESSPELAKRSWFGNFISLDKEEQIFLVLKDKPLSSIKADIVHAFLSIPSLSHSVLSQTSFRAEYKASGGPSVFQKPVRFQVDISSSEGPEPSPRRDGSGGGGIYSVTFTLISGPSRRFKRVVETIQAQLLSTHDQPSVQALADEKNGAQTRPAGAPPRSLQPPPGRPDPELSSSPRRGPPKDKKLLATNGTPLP

[15] = target: T5, Serine/threonine-protein kinase BRSK1 (Homo sapiens); details: at 1 µM
[16] = target: T6, Serine/threonine-protein kinase BRSK2 (Homo sapiens) (UniProt Q8IWQ3); details: at 0.1 µM
T6 sequence (whole entry): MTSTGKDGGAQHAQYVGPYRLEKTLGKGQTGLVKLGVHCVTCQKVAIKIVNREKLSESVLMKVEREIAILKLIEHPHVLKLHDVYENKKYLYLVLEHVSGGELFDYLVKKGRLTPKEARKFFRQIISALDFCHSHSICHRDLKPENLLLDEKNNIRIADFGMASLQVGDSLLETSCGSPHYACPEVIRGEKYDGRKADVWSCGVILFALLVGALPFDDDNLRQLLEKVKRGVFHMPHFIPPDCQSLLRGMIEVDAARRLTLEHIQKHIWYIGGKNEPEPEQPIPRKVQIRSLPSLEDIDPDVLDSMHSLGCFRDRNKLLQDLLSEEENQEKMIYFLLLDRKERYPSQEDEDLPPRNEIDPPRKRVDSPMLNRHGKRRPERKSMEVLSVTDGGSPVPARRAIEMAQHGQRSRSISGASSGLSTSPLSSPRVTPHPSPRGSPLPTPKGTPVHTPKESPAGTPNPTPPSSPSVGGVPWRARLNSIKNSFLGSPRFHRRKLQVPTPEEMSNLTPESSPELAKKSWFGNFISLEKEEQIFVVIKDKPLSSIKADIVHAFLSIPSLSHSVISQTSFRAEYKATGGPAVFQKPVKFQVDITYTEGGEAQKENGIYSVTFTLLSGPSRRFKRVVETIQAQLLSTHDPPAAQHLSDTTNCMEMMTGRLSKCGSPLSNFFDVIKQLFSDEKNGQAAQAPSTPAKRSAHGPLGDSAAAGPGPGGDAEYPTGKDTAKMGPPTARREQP

[17] = target: T6, Serine/threonine-protein kinase BRSK2 (Homo sapiens); details: at 1 µM
[18] = target: Calcium/calmodulin-dependent protein kinase type 1D (Homo sapiens) (UniProt Q8IU85); details: at 0.1 µM
[19] = target: Calcium/calmodulin-dependent protein kinase type 1D (Homo sapiens) (UniProt Q8IU85); details: at 1 µM
[20] = target: Calcium/calmodulin-dependent protein kinase type II subunit alpha (Homo sapiens) (UniProt Q9UQM7); details: at 0.1 µM;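 note: reported values are averages (mean inhibition of CAMK2A)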
Sequence of Calcium/calmodulin-dependent protein kinase type II subunit alpha (Homo sapiens) (Q9UQM7 whole entry): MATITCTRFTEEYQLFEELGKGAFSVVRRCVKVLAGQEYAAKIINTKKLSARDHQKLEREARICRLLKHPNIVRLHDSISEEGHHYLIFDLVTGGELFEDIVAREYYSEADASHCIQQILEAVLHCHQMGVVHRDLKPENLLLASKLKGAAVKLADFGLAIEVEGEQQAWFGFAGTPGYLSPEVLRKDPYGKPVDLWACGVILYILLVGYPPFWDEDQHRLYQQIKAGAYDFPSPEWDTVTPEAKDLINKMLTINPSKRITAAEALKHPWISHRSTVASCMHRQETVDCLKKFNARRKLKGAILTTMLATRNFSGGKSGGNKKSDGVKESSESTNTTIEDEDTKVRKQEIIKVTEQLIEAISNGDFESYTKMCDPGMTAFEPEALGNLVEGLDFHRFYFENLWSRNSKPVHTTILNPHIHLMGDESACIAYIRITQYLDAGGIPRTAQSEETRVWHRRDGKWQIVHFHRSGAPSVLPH

Sequence of Ribosomal protein S6 kinase alpha-6 (Homo sapiens) (Q9UK32 whole entry): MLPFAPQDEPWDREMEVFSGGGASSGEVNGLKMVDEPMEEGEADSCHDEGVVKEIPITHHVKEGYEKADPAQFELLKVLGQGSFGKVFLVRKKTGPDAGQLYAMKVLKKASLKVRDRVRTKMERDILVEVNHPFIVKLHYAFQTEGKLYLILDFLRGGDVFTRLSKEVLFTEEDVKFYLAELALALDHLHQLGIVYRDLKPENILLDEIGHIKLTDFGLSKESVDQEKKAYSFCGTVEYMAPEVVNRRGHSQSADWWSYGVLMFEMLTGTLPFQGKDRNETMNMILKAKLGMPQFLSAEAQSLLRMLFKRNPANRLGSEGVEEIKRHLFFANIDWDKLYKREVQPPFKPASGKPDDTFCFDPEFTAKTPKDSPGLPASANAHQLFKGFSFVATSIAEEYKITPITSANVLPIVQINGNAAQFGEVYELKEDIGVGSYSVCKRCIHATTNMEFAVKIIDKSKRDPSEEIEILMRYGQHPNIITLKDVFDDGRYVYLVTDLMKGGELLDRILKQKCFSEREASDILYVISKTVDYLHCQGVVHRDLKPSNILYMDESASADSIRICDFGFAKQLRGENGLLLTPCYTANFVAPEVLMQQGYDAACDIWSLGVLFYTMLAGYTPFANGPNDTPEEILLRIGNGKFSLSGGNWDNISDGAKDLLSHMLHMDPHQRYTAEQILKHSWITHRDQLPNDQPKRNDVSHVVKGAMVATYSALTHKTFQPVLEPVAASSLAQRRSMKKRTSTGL
Sequence of 5'-AMP-activated protein kinase catalytic subunit alpha-1 (Homo sapiens) (Q13131 whole entry, looked up): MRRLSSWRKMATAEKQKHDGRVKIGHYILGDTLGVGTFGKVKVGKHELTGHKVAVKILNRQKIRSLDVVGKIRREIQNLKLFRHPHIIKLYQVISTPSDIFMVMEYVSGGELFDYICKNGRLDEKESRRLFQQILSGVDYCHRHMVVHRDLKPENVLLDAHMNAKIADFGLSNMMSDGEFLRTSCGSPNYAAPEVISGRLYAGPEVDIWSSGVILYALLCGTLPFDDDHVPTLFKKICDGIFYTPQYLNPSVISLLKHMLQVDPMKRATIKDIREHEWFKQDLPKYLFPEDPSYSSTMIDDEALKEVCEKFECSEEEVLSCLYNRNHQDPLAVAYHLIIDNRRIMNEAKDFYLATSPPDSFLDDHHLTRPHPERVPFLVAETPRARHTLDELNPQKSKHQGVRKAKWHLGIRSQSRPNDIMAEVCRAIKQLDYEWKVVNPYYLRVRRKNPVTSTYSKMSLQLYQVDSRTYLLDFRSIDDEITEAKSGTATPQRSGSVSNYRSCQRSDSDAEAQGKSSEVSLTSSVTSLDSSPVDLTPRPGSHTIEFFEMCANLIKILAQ
Sequence of Calcium/calmodulin-dependent protein kinase type 1D (Homo sapiens) (Q8IU85 whole entry, looked up): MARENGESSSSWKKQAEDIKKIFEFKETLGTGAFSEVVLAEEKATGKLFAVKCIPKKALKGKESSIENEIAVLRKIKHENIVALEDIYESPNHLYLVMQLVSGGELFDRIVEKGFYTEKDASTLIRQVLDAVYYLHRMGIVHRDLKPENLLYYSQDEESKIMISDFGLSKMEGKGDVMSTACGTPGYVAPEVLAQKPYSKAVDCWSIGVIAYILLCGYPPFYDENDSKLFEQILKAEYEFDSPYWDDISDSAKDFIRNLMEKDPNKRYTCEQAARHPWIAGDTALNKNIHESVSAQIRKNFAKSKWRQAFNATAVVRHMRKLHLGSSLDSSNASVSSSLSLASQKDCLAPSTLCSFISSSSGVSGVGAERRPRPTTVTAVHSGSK
Sequence of 5'-AMP-activated protein kinase catalytic subunit alpha-2 (Homo sapiens) (P54646 whole entry, looked up): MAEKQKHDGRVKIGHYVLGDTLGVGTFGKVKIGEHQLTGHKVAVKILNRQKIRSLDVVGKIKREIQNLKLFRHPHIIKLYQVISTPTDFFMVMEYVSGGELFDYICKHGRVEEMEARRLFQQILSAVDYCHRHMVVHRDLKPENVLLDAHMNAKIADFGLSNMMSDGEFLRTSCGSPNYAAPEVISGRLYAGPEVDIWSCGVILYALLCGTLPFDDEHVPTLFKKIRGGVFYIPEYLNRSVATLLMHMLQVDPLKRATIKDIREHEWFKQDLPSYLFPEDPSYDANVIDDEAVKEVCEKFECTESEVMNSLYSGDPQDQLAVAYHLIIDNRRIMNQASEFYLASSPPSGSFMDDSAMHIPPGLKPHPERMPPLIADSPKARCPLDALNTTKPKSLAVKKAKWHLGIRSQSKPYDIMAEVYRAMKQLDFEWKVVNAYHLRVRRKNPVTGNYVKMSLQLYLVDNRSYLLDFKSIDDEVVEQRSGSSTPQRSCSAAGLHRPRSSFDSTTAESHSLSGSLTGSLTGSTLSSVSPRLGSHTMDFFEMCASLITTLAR

| Structure (SMILES) | inhibition [1] [%] | inhibition [2] [%] | inhibition [3] [%] | inhibition [4] [%] | inhibition [5] [%] | inhibition [6] [%] | inhibition [7] [%] | inhibition [8] [%] | inhibition [9] [%] | inhibition [10] [%] | inhibition [11] [%] | inhibition [12] [%] | inhibition [13] [%] | inhibition [14] [%] | inhibition [15] [%] | inhibition [16] [%] | inhibition [17] [%] | inhibition [18] [%] | inhibition [19] [%] | inhibition [20] [%] |
| --- | --- | --- | --- | --- | --- | --- | --- | --- | --- | --- | --- | --- | --- | --- | --- | --- | --- | --- | --- | --- |
| CCN1CCC(C(=O)Nc2n[nH]c3nnc(-c4cccc(F)c4F)cc23)CC1 | 0.55 | 0.58 | 1.25 | 2.32 | 0.65 | -1.34 | 1.23 | 0.5 | 2.46 | 1.01 | 3.06 | 3.72 | 5.44 | -0.16 | 1.41 | 1.7 | 3.77 | 0.68 | 0.83 | -1.94 |
| COc1cc2c(cc1Nc1nc(Nc3cccc(F)c3C(N)=O)c3cc[nH]c3n1)N(C(=O)CN1CCN(C(C)C)CC1)CC2 | 11.7 | -0.48 | 1.29 | 1.96 | 0.58 | 0.73 | 0.46 | 1.45 | 3.93 | 5.43 | 3.18 | 1.37 | 5.31 | 2.82 | -1.3 | -0.84 | -0.2 | 1.29 | 7.02 | 2.3 |
| NS(=O)(=O)c1cccc(N/C=C2\C(=O)Nc3ccccc32)c1 | 22.4 | 6.58 | 26.9 | 4.31 | 11.5 | 6 | 5.21 | 3.31 | 12 | 4.65 | 11.2 | 5.37 | 35.8 | 4.66 | 17.9 | 5.23 | 26 | 0.94 | 3.7 | 3.94 |
